Source: PubChem BioAssay (National Center for Advancing Translational Sciences (NCATS))
Compounds with a hit are over-represented: about 2.3% of the library has one in this group of screens.
PTHR1 ag: qHTS for PTHR1 Agonists: Primary Screen. HEK293 GP2 PTHR1 cells, GloSensor cAMP luminescence, 1 h. Potency, µM (top dose mostly 115 µM), inactives show at the top dose activation, most hits filed as activators. 0.075% of 410,000 active; further: nearly all actives have a fitted effect of over 55% in size
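HEK-293-derived GP2 cells expressing PTHR1 and a GloSensor cAMP reporter, 3,000/well, plated overnight, given luciferin plus IBMX (each 0.5 mM as added) for 1 h at 37 °C, then compound for 1 h at 37 °C. Luminescence was read after 15 min at room temperature.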
GLP-1R agonist: qHTS of GLP-1 Receptor Agonists; Glucagon-like peptide 1 receptor (Homo sapiens), P43220; HEK293 GLP-1R CRE-luciferase, luminescence, 4-6 h; cells express a hypersensitive GLP-1R form; 0.007% of 380,000 active; Potency, µM (series often up to 45.6 µM), for the others: at the top dose activation, hits mostly activators; further: % of control where 0% means no effect
Target sequence (P43220 whole entry, looked up): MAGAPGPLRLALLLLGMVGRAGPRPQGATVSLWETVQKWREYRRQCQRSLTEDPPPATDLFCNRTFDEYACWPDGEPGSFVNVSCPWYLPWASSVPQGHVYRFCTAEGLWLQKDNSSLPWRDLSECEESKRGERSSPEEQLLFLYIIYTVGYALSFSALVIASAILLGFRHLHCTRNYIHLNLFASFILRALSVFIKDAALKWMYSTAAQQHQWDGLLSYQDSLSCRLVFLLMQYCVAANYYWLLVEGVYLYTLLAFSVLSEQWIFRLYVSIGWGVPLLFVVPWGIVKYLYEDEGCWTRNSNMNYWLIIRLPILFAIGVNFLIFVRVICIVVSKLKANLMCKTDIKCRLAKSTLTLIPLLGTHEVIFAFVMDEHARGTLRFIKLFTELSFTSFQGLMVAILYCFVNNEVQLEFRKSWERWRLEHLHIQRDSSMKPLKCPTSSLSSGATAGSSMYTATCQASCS
GLP1R inv ag: qHTS of GLP-1 Receptor Inverse Agonists (Inhibition Mode). Potency, µM (top dose mostly 38.3 µM), without a hit: top-dose activity change, negative = inhibition, most hits filed as inhibitors. Glucagon-like peptide 1 receptor (Homo sapiens), P43220. AID 624417, 2012. 1.6% of 410,000 active. HEK293 GLP-1R CRE-luciferase, luminescence, 24 h; GLP-1R form is constitutively active; further: on the % scale 0 is the no-effect control and ±100 the full control effect; nearly all actives have a fitted effect of over 55% in size
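Inverse agonists were sought by their lowering of basal cAMP reporter luciferase output in HEK293 cells stably carrying constitutively active human GLP-1R, after 24 h compound treatment.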
12-LOX inh: Primary qHTS assay for inhibitors of human arachidonate 12S-lipoxygenase (ALOX12): Round 2. Potency, µM (doses to about 108 µM), for the others: at the top dose activity change, negative = inhibition, hits mostly inhibitors. Polyunsaturated fatty acid lipoxygenase ALOX12 (Homo sapiens), P18054. purified 12hLO, xylenol orange hydroperoxide absorbance. 1.1% of 580,000 active; further: on the % scale 0 is the no-effect control and ±100 the full control effect
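Hydroperoxide product was detected by ferrous iron/xylenol orange as the 573 to 405 nm absorbance ratio. Arachidonic acid at 40 uM (final) was turned over for 30 min at room temperature by 150 nM human 12hLO, pH 7.0 Hepes buffer, after 15 min compound preincubation.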
Glioma ERSR ind: qHTS for Inducers of the Endoplasmic Reticulum Stress Response (ERSR) in Human Glioma: qHTS | Potency, µM, without a hit: top-dose activation, actives largely listed as activators | U87-MG GRP78 promoter luciferase reporter, 16 h | 0.02% of 420,000 active; further: series mostly up to about 76 µM; % of control where 0% means no effect; nearly all actives have a fitted effect of over 35% in size
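ERSR induction read as luciferase luminescence (Bright-Glo, 10 min at room temperature) in stably transfected human U87-MG glioma cells exposed to compounds for 16 h, using GRP78 as sensor.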
GLS inhibitor: qHTS for Inhibitors of Glutaminase (GLS) | GLS enzymatic activity, qHTS titration | Potency, µM (series often up to 45.5 µM), for inactives: at the top dose activity change, negative = inhibition, actives largely listed as inhibitors | 0.21% of 410,000 active | AID 624170, 2012; further: on the % scale 0 is the no-effect control and ±100 the full control effect
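hKGA in 45 mM KH2PO4 pH 8.2, 0.02% Tween-20 with pin-transferred compounds; 1 mM L-glutamine (stock) plus glutamate oxidase/HRP/Amplex Red coupling added. Fluorescence read initially and after 30 min at RT.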
Starred values were filed as active, the others as inactive; i = inactive; u = inconclusive; x = not tested or not shown; [ ] = another dose, or the depositor's remark. The call rests on the fitted dose curve; in most records, active means well fitted curve in the direction sought with a large enough effect; inconclusive means small, poorly fitted or top-dose-only effect, or another doubt; inactive means no such curve, though single readings can be large; an effect the other way counts as inactive or inconclusive. Potency means the concentration at half of the fitted maximal effect.

SMILES	PTHR1 ag	GLP-1R agonist	GLP1R inv ag	12-LOX inh	Glioma ERSR ind	GLS inhibitor
O=C(c1ccc2c(c1)OCO2)N1CCC2(CC1)NC(=O)N(c1ccccc1Cl)N2	x	x	x	2µM*	x	x
Cc1ccnc(NC(=O)C2CCN(C(=O)C3CC3)CC2)c1	x	x	x	18%	x	x
C/C(=N\NC(N)=S)c1ccc(Cl)s1	i	11%	3.2µM*	u	-1%	3%
CCn1c(N)c(C(=O)NCCCOC)sc1=S	i	-5%	10%	40µM*	1%	-1%
Cc1ccc(C(=O)Oc2cccc3c(OC(=O)c4cccc(C)c4)cccc23)cc1	x	x	x	-28%	x	x
CNC(=O)c1nc(-c2ccc(COc3ccc4c(c3)OCO4)cc2)no1	x	x	x	-38%	x	x
Cc1ccc(-n2nc3c(=O)n(CCCC(=O)NCc4cccc(Cl)c4)nc(C)c3c2C)cc1	-92%	9%	11µM*	6%	0%	-3%
FC(F)(F)c1cc(Cl)c2nc(-c3ccco3)c(Cc3ccccc3C(F)(F)F)n2c1	-63%	-1%	-30%	10µM*	x	-5%
CN(Cc1ccc(Cl)cc1)C(=O)CNC(=O)C12CC3CC(CC(C3)C1)C2	-41%	4%	8.9µM*	384%	-4%	4%
CCOC(=O)C1=CN(c2ccc(OCC)cc2)C=C(C(=O)OCC)C1c1ccc(SC)cc1	x	x	x	-5%	x	x
Cc1ccc(N2C(=O)N(CC(=O)Nc3ccc(C)cc3C)C(=O)C2C)cc1 (configuration not stated)	i	4%	u	u	4%	-8%
CCOc1cccc(C(=O)Nc2ccc3oc(Cc4ccc(Cl)cc4)nc3c2)c1	-29%[57.5 µM]	-3%	2.2µM*	0%	-3%	11%
Clc1ccccc1-c1nccc(NCCN2CCOCC2)n1	x	x	x	45µM*	-1%	x
CN(C(=S)NC(=O)C1CCCC1)c1ccccc1	-9%	-5%	-22%	20µM*	0%	0%
COc1cccc(-n2cc(CN(C)Cc3nc(Cc4ccccc4)no3)cn2)c1	-40%	13%	u	-18%	3%	-4%
COc1ccc(C2c3[nH]c4ccc(OC)cc4c3CCN2C(=O)Nc2ccccc2)cc1 (configuration not stated)	-76%	x	5.6µM*	-13%	1%	0%
COc1ccc(CN2CC(Oc3ccc(F)cc3C)C2)cc1	x	x	x	47%[176 µM]	x	x
CC(C)CNc1ccc2c(n1)C(C)(C(=O)NCCc1cnc[nH]1)CN(Cc1ccccc1)C2 (configuration not stated)	x	x	x	132%	x	x
CCOC(=O)c1ccc(N2CSC3=C(C#N)C(c4cccs4)CC(=O)N3C2)cc1 (configuration not stated)	-21%	-1%	-22%	18µM*	-4%	-10%
CCCOC(=O)c1ccc(OCC(O)CN2CCN(C(=O)c3ccccc3)CC2)cc1 (configuration not stated)	-23%	-2%	-11%	-16%	-2%	-1%
CC(=O)Nc1ccc(S(=O)(=O)NC2CC2)cc1	7%	0%	7%	48%	-4%	-3%
CCC(=O)Nc1ccc2c3c(cccc13)CC2	x	x	x	-24%	x	x
Cc1ccc(C)c(OCC(=O)Nc2ccc3c(c2)OCO3)c1C	-12%[57.5 µM]	7%	7.9µM*	11%	-1%	0%
O=C(CSc1ncnc2nc[nH]c12)Nc1ccccc1F	x	x	x	-4%	x	x
COc1ccc(S(=O)(=O)N2CCC[C@H]2C(=O)NC2=NCCS2)cc1	i	-2%	9%	1%	-3%	0%
CCNC(=O)CN(CC)S(=O)(=O)c1cccc2cc(C)cnc12	x	x	x	10%	x	x
Cc1ccccc1C(=O)N1CCC(N2CCCNC2=O)CC1	x	x	x	46%[176 µM]	x	x
O=C(COCc1nnc(C(=O)Nc2cccc(F)c2)s1)NCCc1ccco1	x	x	x	-59%	x	x
Cc1cccc(-n2ccnc2SCC(=O)N2CCCc3ccccc32)c1C	-25%	4%	11µM*	-16%	-4%	7%
